Screening results from PubChem.
Hits are enriched below; roughly 21% of the tested compounds scored in any of these assays.
ELG1 repair inh: inhibitors of ELG1-dependent DNA repair in HEK293T cells; HEK293T ELG1-luciferase reporter, luminescence, 16 h; DNA damage induced by 5-fluorouridine; Potency, µM (highest dose often 46.1 µM), inactives show at the top dose activity change, negative = inhibition, actives largely listed as inhibitors; 330,000 compounds, 2.3% hits; note: potency is the fitted concentration of half-maximal effect; nearly all actives have a fitted effect of over 55% in size
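Luminescence from the luciferase reporter, measured 30 min after ONE-Glo reagent at room temperature, was the read-out. Beforehand, 2,000 cells per well were exposed for 16 hr at 37 °C to 5-fluorouridine together with compound or vehicle.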
Gal4-VP16 FLuc: Gal4-VP16 reporter inhibition counter-screen. Drosophila S2 Gal4-VP16 UAS-luciferase, luminescence, 20 h. Potency, µM (series often up to 53.6 µM), inactives show at the top dose activity, negative = inhibition, hits mostly inhibitors. 310,000 compounds, 3.5% hits;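 note: Gal4-VP16 expression switched on by copper sulfate through the metallothionein promoter; potency is the fitted concentration of half-maximal effect; nearly all actives have a fitted effect of over 50% in size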
TDP1 cell noCPT: qHTS for Inhibitors of human tyrosyl-DNA phosphodiesterase 1 (TDP1): qHTS in cells in absence of CPT; DT40 Tdp1-/- hTDP1 cells, no CPT, ATP luminescence, 48 h; 420,000 compounds, 15% hits; Potency, µM (doses to about 46.2 µM), inactives show top-dose activity change, negative = growth inhibition, actives largely listed as inhibitors; AID 686978, 2013; note: potency is the fitted concentration of half-maximal effect; nearly all actives have a fitted effect of over 55% in size
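Chicken DT40 Tdp1-/- cells complemented with human TDP1, screened without camptothecin (DMSO vehicle only), 400 cells/well. Compounds pin-transferred, cells incubated at 37 °C for at least 48 hr. Growth read as ATP-dependent luminescence (CellTiter-Glo, 30 min at RT).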
IL-1B inflam inh: inhibitors of inflammasome signaling (IL-1 beta secretion); THP-1 LPS/ATP IL-1B secretion, AlphaLISA, 16 h; stronger effect = lower value; 360,000 compounds, 4.7% hits; activity change, % at 57.5 µM; in the data active = activity change below about -50%; inconclusive = mostly about -30% to -49%
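THP-1 cells pretreated 1 hr with compounds (up to 57.5 uM final), then stimulated with LPS (250 ng/mL final) plus ATP (1.25 mM final); secreted IL-1B measured by AlphaLISA after 16 hr, decreased signal indicating inhibition.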
DT40 TDP1 CPT: DT40-hTDP1 cell growth loss with CPT; chicken DT40 Tdp1-/-;hTDP1 cells + 20 nM CPT, ATP luminescence, 48 h; Potency, µM (titrated, usually from 46.2 µM), without a hit: top-dose activity change, negative = growth inhibition, hits mostly inhibitors; AID 686979; 420,000 compounds, 12% hits; note: potency is the fitted concentration of half-maximal effect; nearly all actives have a fitted effect of over 55% in size
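Chicken DT40 Tdp1-/- cells stably complemented with human TDP1 were seeded at 400 cells/well in medium containing 20 nM camptothecin, exposed to pin-transferred compounds, and grown at 37 °C for at least 48 hr. Viability was read as ATP luminescence.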
RORgamma inh: inhibitors of mouse ROR gamma transcriptional activity; Potency, µM (highest dose often 53.6 µM), without a hit: at the highest dose activity change, negative = inhibition, usual class: inhibitors; Drosophila S2 Gal4-RORgamma UAS-luciferase reporter, 20 h; 310,000 compounds, 5.4% hits; note: potency is the fitted concentration of half-maximal effect; nearly all actives have a fitted effect of over 60% in size
Target sequence (P51450 whole entry, looked up, the tested form may be a part): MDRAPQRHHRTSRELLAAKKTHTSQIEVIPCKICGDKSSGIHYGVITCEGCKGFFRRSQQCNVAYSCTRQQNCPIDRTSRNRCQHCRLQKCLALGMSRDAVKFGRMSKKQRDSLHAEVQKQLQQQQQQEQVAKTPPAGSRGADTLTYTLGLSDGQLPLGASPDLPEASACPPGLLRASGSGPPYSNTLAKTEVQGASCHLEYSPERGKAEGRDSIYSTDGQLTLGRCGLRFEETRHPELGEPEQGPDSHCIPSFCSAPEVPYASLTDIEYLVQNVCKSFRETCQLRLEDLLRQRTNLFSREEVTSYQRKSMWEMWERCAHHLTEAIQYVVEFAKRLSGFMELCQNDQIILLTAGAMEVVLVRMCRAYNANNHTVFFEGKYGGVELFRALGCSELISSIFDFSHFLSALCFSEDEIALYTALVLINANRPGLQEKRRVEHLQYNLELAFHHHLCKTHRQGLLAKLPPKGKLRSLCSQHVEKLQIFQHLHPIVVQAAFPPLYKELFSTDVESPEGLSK
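In this cell-based reporter format, copper sulfate (700 uM final) drives Gal4–ROR gamma fusion expression from a metallothionein promoter in Drosophila Schneider cells; compounds preincubated 1 hr, reporter read after 20 hr at ambient temperature.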
Numbers without * were called inactive; ? = inconclusive; / = no result shown; ! = not confirmed by another sample; [ ] = dose if it differs, or a comment. Unless noted, calls come from the whole dose curve; as a rule, active = well fitted curve in the direction sought with a large enough effect; inconclusive = small, poorly fitted or top-dose-only effect, or another doubt; inactive = no such curve, though single readings can be large; an effect the other way counts as inactive or inconclusive. % is set by controls: 0 for no effect and ±100 for the full control effect.

SMILES | ELG1 repair inh | Gal4-VP16 FLuc | TDP1 cell noCPT | IL-1B inflam inh | DT40 TDP1 CPT | RORgamma inh
COc1cccc(CN(C)C(=O)c2cc(-c3ccc(F)cc3)nc3ccccc23)c1 | ? | 5.6% | 20.6µM* | -28.6 | 20.6µM* | -3.2%
CC(c1ccco1)N(C(=O)c1cccs1)c1ccccn1 (stereo unspecified) | -6.9% | 9.3% | -13.7% | -8.4 | -9.9% | 31.6%
CSc1ccc(CCNC(=O)CCc2c(C)nc3c(-c4ccccc4)c(C)nn3c2C)cc1 | / | / | 20.6µM* | / | ? | /
CCN1C=C(Cc2ccc(OC)cc2)C2=C(C1)C(c1ccc(OC)cc1)C(C#N)=C(N)O2 (stereo unspecified) | 20.6µM* | 0.8% | 16.4µM* | -59.9* | ? | 17.6%
O=C1NC[C@H](Cc2ccccc2)N(C[C@@H]2CCCN2C[C@H](Cc2ccc(O)cc2)N2C[C@H](Cc3ccc(O)cc3)N(CC3CCCCC3)C(=O)C2=O)C1=O | / | / | 23.1µM* | ? | ? | /
COc1ccc(Nc2cc(C)nc(NCc3ccccc3)n2)cc1 | 18.3µM* | -12.0% | 4.61µM* | -98.7* | 5.17µM* | 38.1%
O=C(Cn1c(=O)[nH]c2ccccc2c1=O)Nc1ccc2c(c1)OCO2 | 5.7% | -11.1% | 1.0% | 0.0 | -1.1% | 20.5%
O=C(COC(=O)c1n[nH]c2ccccc12)NC(=O)NC12CC3CC(CC(C3)C1)C2 | 11.8% | -27.5% | 9.2µM* | 28.5 | 13µM* | -14.0%
CCOc1cc2c(cc1OCC)C(c1ccc(OC)cc1)N(c1ccccc1)C(=O)C2 (stereo unspecified) | -12.8% | -1.0% | 8.6% | -1.3 | -4.2% | 25.1%
CN(CC(=O)Nc1ccccc1C(F)(F)F)C(=O)C1CC1 | 1.2% | / | 11.4% | -1.9 | -5.4% | /
Cc1ccc2c(c1)C(=O)C(=O)N2CC(=O)OC(C)C | -1.5% | 13.9% | 5.8µM* | 12.6 | 5.17µM* | 1.1%
CC(=O)Nc1ccc(Oc2sc(C(=O)c3ccccc3)c(N)c2C#N)cc1 | ? | 3.5% | ? | -59.7* | ? | -6.7%
O=C(O)c1ccccc1-c1ccc(C=c2sc3nc4cc(Br)cnc4n3c2=O)o1 | / | / | ? | -9.2 | ? | /
S=C(NCCc1ccccn1)Nc1ccccc1Cl | ? | 12.6µM* | -1.0% | 9.3 | -1.4% | 6.31µM*
CCCCNC(=O)CO/N=C(\C)c1cc2ccccc2o1 | ? | 4.1% | ? | -23.7 | ? | -1.9%
COC(=O)C(COC(=O)c1c(F)cccc1F)NC(=O)c1c(F)cccc1F (stereo unspecified) | 4.2% | -15.0% | ? | -10.6 | ? | -30.2%
O=S1(=O)N[C@@H](Cc2ccccc2)COc2cccc(N3CCC[C@H]3CO)c21 | / | / | ? | 1.3 | ? | /
COc1cc2c(cc1OC)C(c1ccccc1)=NCC2 | 4.1% | ? | ? | -3.9 | 8.4%[9.04 µM] | -22.4%
Cc1coc(C)c1C(=O)CC1(O)C(=O)N(CCc2ccccc2)c2ccccc21 (stereo unspecified) | ? | -16.0% | ? | -2.4 | ? | ?
CCCCS(=O)(=O)NC(=O)C1(C)CCN1C(=O)C/C=C/c1ccccc1 (stereo unspecified) | / | / | -8.7% | 0.0 | -7.4% | /
CC(C)Oc1ccc(C(=O)NC(=S)Nc2ccc(CN3CCOCC3)cc2)cc1 | ? | 12.6µM* | 18.4µM* | -27.3 | ? | 7.08µM*
Cc1nc([N+](=O)[O-])c(C(=O)OCc2ccccc2F)n1C | 3.4% | 12.7% | -11.6% | 0.0 | 8.7% | 19.3%
O=C(/C=C/c1ccc(F)cc1)c1ccc(N2CCOCC2)cc1 | 15.2% | -22.2% | ? | -58.6* | 20.6µM* | -16.7%
CSC1SCC2C(=O)N(C)C(C(C)C)C(=O)OCC(NC(=O)c3cnc4ccccc4n3)C(=O)NC(C)C(=O)N(C)C1C(=O)N(C)C(C(C)C)C(=O)OCC(NC(=O)c1cnc3ccccc3n1)C(=O)NC(C)C(=O)N2C (stereo unspecified) | / | / | -83.4% | -115.8* | -72.4% | /
